PubChem BioAssay AID493087 (The Scripps Research Institute Molecular Screening Center, 2011)
About 240 (0.071%) of roughly 340,000 compounds were called active.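 The calls were made as follows: active = activation above the mean of all tested compounds plus 3 SD, set per screening campaign (cut at about 17% in these data); inactive = the rest.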 The sample as a whole holds a higher share of actives than the screen did.

The molecules below were run against Insulin-degrading enzyme (Homo sapiens) (UniProt P14735) (assay: human IDE activators in live cells, primary screen, fluorescence polarization, HEK cells, FAbeta-B substrate (AID 493087)). Settings: FAbeta-B cleavage, at 5.96 µM, stronger effect = higher value, 0% vehicle, 100% cell-free pure enzyme wells.
Sequence of Insulin-degrading enzyme (Homo sapiens) (P14735 whole entry, looked up): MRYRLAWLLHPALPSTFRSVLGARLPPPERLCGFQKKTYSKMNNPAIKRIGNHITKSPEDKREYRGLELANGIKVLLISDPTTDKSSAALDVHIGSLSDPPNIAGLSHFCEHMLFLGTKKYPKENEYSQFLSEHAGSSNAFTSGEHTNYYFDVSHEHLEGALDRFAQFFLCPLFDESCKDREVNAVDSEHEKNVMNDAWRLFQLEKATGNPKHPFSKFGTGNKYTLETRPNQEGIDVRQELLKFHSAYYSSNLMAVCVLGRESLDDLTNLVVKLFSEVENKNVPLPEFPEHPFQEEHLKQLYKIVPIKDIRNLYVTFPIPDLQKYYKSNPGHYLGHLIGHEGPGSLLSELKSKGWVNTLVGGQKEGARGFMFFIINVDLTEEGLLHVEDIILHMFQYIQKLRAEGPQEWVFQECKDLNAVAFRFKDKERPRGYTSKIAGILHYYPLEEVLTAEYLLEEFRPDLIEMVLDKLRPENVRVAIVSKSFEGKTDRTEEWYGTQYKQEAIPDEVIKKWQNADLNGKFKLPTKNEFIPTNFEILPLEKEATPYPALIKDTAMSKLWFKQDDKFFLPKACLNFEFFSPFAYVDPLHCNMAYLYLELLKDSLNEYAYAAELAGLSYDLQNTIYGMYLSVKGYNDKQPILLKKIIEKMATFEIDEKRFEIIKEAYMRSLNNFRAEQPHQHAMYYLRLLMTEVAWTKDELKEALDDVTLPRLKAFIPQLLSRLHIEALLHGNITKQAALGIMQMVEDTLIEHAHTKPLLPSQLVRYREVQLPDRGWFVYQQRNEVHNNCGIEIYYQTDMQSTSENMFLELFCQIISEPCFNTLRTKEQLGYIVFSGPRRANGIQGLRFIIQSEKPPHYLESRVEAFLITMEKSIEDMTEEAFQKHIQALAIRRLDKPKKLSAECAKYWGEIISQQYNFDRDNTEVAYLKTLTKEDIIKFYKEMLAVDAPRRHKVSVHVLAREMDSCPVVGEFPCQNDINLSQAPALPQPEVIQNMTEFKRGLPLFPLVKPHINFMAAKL

activation, inactive:
Cc1cccc(NC(=O)CSc2nnc(CCNC(=O)OC(C)(C)C)o2)c1C -0.87%
CCN1CCN(c2cc3nc(C)n(Cc4ccccc4)c(=O)c3cc2NC(=O)c2ccccc2F)CC1 2.61%
Cc1cccc2c1cnn2C(=O)CCC(=O)NC1CCCCC1 0.37%
Cc1ccc(S(=O)(=O)N2C[C@@H]3CCCC[C@@H]3[C@@H](C)[C@H]2c2cn(Cc3ccccc3)c3ccc(F)cc23)cc1 0.65%
Cc1ccccc1CSCCNC(=O)c1ccc(N(C)S(=O)(=O)c2ccccc2)cc1 1.48%
O=C(CSc1nc2nccnc2c(=O)n1Cc1cccs1)Nc1ccccc1F -1.39%
C#CCOCCOCCOCCNc1nc(N2CCN(C(=O)[C@H](CCCCN)n3cc(CCC(=O)O)nn3)CC2)nc(N2CCN(C(=O)[C@H](CCCCN)n3cc(CC(C)O)nn3)CC2)n1 (some centres undefined) -4.23%
CCOC(=O)C1CCCN(C(=O)c2ccc(CS(=O)(=O)c3ccc(Br)cc3)o2)C1 (centres undefined) -1.91%
Cc1ccc(CC(=O)N(C)CC(=O)N(CC(C)C)c2c(N)n(CC(C)C)c(=O)[nH]c2=O)cc1C -3.16%
COC1C(CO)OC(n2cnc3c(=S)nc(N)[nH]c32)C1O (centres undefined) -9.08%
Cc1ccc(-c2nn(C(C)(C)C)c3ncnc(N)c23)cc1 2.32%
O=C(CNC(=O)OCc1ccccc1)Oc1cc2oc(=O)cc(-c3ccccc3)c2cc1Cl 3.87%
CCSc1nc(=S)n(CC)c(C)c1C(C)=O -2.33%
N#Cc1ccccc1NC(=O)COc1c(Br)cc(Br)c2cccnc12 -2.72%
CC(C#N)(NC(=O)CN1CCN(S(=O)(=O)c2cc(C(F)(F)F)ccc2Cl)CC1)C1CC1 (centres undefined) 5.5%
O=C(Nc1cc2c3c(c1)C1CCCC1CN3CC1CCCC21)c1ccc([N+](=O)[O-])cc1 (centres undefined) 1.32%
Cn1c(=O)c2cc(S(=O)(=O)NCCC(=O)Nc3ccc(F)cc3F)ccc2n(C)c1=O 5.29%
CCOC(=O)C1CCCN(S(=O)(=O)c2ccc3c(c2)C(C)(C)C(=O)N3C)C1 (centres undefined) 4.3%
COC(=O)c1sc2[nH]c(=S)n(N)c(=O)c2c1C 3.84%
CCOc1ccc(N2C(=O)/C(=C/c3ccc(C)o3)N(C)C2=S)cc1 2.68%
CC(=O)Nc1ccc(S(=O)(=O)NCC(=O)OCc2cc(=O)oc3ccc4ccccc4c23)cc1 3.05%
NC(=O)COC(=O)c1ccc2c(c1)C(=O)N(Cc1ccco1)C2=O 1.77%
COc1cc(Cl)cc(C2NC(=O)NC(C)=C2C(=O)NCc2ccccc2)c1O (centres undefined) -1.41%
CC(=O)N1CCCc2cc(S(=O)(=O)N3CCCC(C(=O)N4CCN(c5cccc(Cl)c5)CC4)C3)ccc21 (centres undefined) 1.25%
